According to ChEMBL document CHEMBL4513216, “Probing the Open Global Health Chemical Diversity Library for Multistage-Active Starting Points for Next-Generation Antimalarials” (ACS Infect Dis, 2020):
Among all 69,000 compounds or so, about 8,600 (12%) showed an effect of 50% or more. The sample holds strong results, similar compounds and a random draw of the others, so the mix is not that of the screen.

These compounds were tested on Plasmodium berghei (assay: Screen against P. berghei liver stage (PbLuc), transformed with Luciferase, at 10uM). Conditions: tested at 10 uM.
Format: functional, HepG2

| SMILES | INHIBITION [%] |
| --- | --- |
| O=C(CN1C[C@H]2CC(OCc3ccccc3)C[C@H]2C1)N1CCOCC1 (some centres not stated) | -2.09 |
| Cc1cc(COC(=O)[C@@H]2Cc3ccccc3CN2S(C)(=O)=O)no1 | 5.91 |
| CCCc1cc(C(=O)N[C@@H]2CCC[C@@H](N3CCCC3)[C@@H]2O)no1 | 13.7 |
| Cc1ccc(C(=O)N2C[C@@H]3CC[C@H]2CN(S(=O)(=O)N(C)C)C3)c(O)c1 | 24.7 |
| CN(C)c1ncccc1C(=O)N1CCCC1Cn1cccn1 (configuration not stated) | -21.5 |
| O=C(N[C@@H]1CN(Cc2cccs2)[C@@H]2CCCO[C@@H]21)c1cscn1 | -17.1 |
| Fc1cccc(N2C[C@H]3CCN(c4cccnc4)C[C@H]3C2)c1 | 50.5 |
| CC(NC(=O)CCS(=O)(=O)C1CCCC1)c1nc(-c2ccccc2)c[nH]1 (configuration not stated) | 4.81 |
| CN(C)C(=O)c1coc(COc2ccccc2)n1 | 19.4 |
| COc1cc(C(F)(F)F)sc1C(=O)O | 20.8 |
| Cc1ccncc1C(=O)N1C[C@@H]2CN(c3ncccn3)C[C@]2(C(=O)O)C1 | 7.65 |
| CN(C)C(=O)[C@H]1C[C@@H]2CCN(Cc3ccoc3)C[C@@H]2O1 | 34 |
| Fc1ccc(CN2CCC3(CC2)CN(c2ccccn2)CCO3)cc1 | 79.1 |
| CCc1nc(C2CCCN(C(=O)NC3CC3)C2)no1 (configuration not stated) | -81.1 |
| CC(NCCCN1CCCC1=O)c1cc(Br)ccc1O (configuration not stated) | -1.3 |
| NC(=O)C(NCc1cccs1)c1ccccc1 (configuration not stated) | 60.1 |
| Cn1c(=O)[nH]c(=O)c2c1nc1n2CC(c2ccc(Br)cc2)O1 (configuration not stated) | 1.985 |
| O=C([C@H]1C[C@@H]2CCN(c3cccc(F)c3)C[C@H]2O1)N1CCCCO1 | 23.3 |
| COC(=O)N1CCN(Cc2ccccc2C(C)(C)C#N)CC1 | 39.2 |

| SMILES | INHIBITION [%] |
| --- | --- |
| CCC1CN(CC(=O)NCCN2CCCCC2)c2ccccc2S1 (configuration not stated) | 9.57 |
| O=C(N1CCCC1)N1CCOCC2(C1)CN(c1ccccc1)C(=O)CO2 (configuration not stated) | -1.36 |
| Cc1nc(C)n(CC2CCCN2Cc2nc(-c3ccco3)no2)n1 (configuration not stated) | 29.645 |
| CCC(C)(CC(=O)OC)NCc1nc(C)no1 (configuration not stated) | -50.8 |
| CC(C)c1cc(CN(C)C(=O)CN2CCC(C(N)=O)CC2)no1 | 12.7 |
| COCC1CN(CC2CC2)Cc2ncn(CC3CC3)c21 (configuration not stated) | 13.5 |
| COCCCNC(=O)CN(C)C(=O)c1ccccc1O | 20.4 |
| Cc1ccc(CS(=O)(=O)NCc2ccco2)cc1 | 52.1 |
| CC(C)c1nn(C)c(Cl)c1CNCc1ccc2c(c1)OCO2 | 27.8 |
| CC(C)CC(=O)N1CCN(c2cc(N(C)C)cnn2)CC1 | 22.2 |
| COc1cccc(CC2CN(C3CCN(C(C)=O)CC3)CCO2)c1 (configuration not stated) | 1.81 |
| CC(C)CN(Cc1ccc(O)c(C(=O)O)c1)Cc1ccccn1 | 43.9 |
| Fc1cccnc1OC[C@@]12CCO[C@@H]1CCN(CC1CCOCC1)C2 | -17.7 |
| CNC(=O)CC1COCCN1C(=O)C1(c2ccc(Cl)cc2)CCC1 (configuration not stated) | 52.1 |
| Cc1ccc(OCC(O)CNC(=O)C2(c3ccc(F)cc3)CC2)cc1 (configuration not stated) | -26.1 |
| O=C(Nc1ccc(Cl)cc1)c1nn(C2CCS(=O)(=O)C2)c2c1CCCC2 (configuration not stated) | 26.7 |
| CCCc1nnsc1C(=O)N1CCN(CC(C)O)CC1 (configuration not stated) | 51.7 |
| CCOCC1CN(Cc2cnn(C)c2)Cc2nn(CC3CC3)cc21 (configuration not stated) | 67.2 |
